From PubChem BioAssay (NCI)
The panel holds about 79,000 compounds, 15% with a hit somewhere; the sample as a whole holds those more often. The source made the active and inactive calls. Rule as the data show it: active = growth inhibition above about 70%; inactive = the rest.

Test: NCI Yeast Anticancer Drug Screen. Data for the sgs1 strain (AID 173);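 also: 0% = growth of vehicle-only control cultures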
Settings: S. cerevisiae sgs1 mutant, stronger effect = higher value
Procedure: Growth inhibition of yeast strains with defined genetic alterations is measured as a screen for potential anti-cancer activity. Selected strains with alterations in DNA damage repair or cell cycle control were exposed to compounds and growth inhibition was measured relative to vehicle treated controls. The strain used in this assay is sgs1

Measured: growth inhibition

C/C(=N\NC(=S)SCc1ccccc1)c1ccccn1
active: at 11.0 µM 78% | at 33.0 µM 97% | at 100.0 µM 94%
inactive: at 1.2 µM 37% | at 3.7 µM 46%

CCN(CC)CCC(=O)c1ccc(Oc2ccc(F)cc2)cc1
active: at 100.0 µM 96%
inactive: at 1.2 µM -12% | at 3.7 µM -2% | at 11.0 µM 11% | at 33.0 µM 59%

O=C1C(Nc2ccccc2)=C(Oc2ccccc2)C(=O)c2ccccc21
inactive: at 1.2 µM -7% | at 3.7 µM -2% | at 11.0 µM 3% | at 33.0 µM 15% | at 100.0 µM 16%

CCCCCCCCCCCC(=O)N(C)C
inactive: at 1.2 µM -18% | at 3.7 µM -8% | at 11.0 µM -13% | at 33.0 µM 34%
active: at 100.0 µM 98%

COc1cc2c(cc1[N+](=O)[O-])C(=O)C(Br)(Br)CCC2
inactive: at 1.2 µM 38% | at 3.7 µM 45%
active: at 11.0 µM 83% | at 33.0 µM 99% | at 100.0 µM 97%

CCCCN(CCCC)CCSc1ccc(Cl)cc1
active: at 100.0 µM 95%
inactive: at 1.2 µM -10% | at 3.7 µM -7% | at 11.0 µM 10% | at 33.0 µM 42%

COc1ccc(N=C2C(=O)Nc3ccc(Br)cc32)cc1
inactive: at 1.2 µM 1% | at 3.7 µM -10% | at 11.0 µM -5% | at 33.0 µM -16% | at 100.0 µM -11%

COC(=O)CCNc1c2ccccc2nc2cccc([N+](=O)[O-])c12
active: at 1.2 µM 97% | at 3.7 µM 96% | at 11.0 µM 98% | at 33.0 µM 98% | at 100.0 µM 98%
